Screening results (PubChem BioAssay)
TPT1 inh: blocks Candida albicans tRNA 2'-phosphotransferase | recombinant caTPT1, FP RNA substrate dephosphorylation | inhibition, % at 5 µM | 300,000 compounds, 0.81% hits;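 active = inhibition above the mean of all tested compounds plus 3 SD, set per screening campaign, cut at about 24% in these data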;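 note: plate controls were DMSO alone for no effect and ferristatin control at 100 nM for full effect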
ZTA counter: blocks Epstein-Barr virus ZTA, an EBNA-1 counter-screen. P03206. ZTA-DNA binding, fluorescence polarization. inhibition, % at 11 µM. 320,000 compounds, 0.15% hits; in the data active = inhibition above about 33%
Target sequence (P03206 whole entry, looked up): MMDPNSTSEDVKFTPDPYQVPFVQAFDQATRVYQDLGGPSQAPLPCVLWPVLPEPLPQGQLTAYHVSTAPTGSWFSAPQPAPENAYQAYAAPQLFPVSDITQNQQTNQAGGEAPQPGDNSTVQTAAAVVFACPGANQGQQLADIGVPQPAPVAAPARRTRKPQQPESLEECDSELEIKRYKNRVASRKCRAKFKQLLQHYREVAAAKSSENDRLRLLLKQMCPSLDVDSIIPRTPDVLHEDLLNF
GRIN3A LBD mod: NR3A (human) ligand-binding domain modulation. 340,000 compounds, 2.5% hits. NR3A LBD differential scanning fluorimetry, Tm shift; 0% = protein alone, 100% = glycine-bound protein. Tm shift relative to glycine control, % at 25 µM;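 active = melting temperature shift of at least 10% of the positive control shift, at one fixed dose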
EBNA-1 inh: blocks EBNA-1 binding to DNA; 300,000 compounds, 0.34% hits; inhibition, % at 14.8 µM; AID 1950; EBNA-1 DNA binding, fluorescence polarization; in the data active = inhibition above about 28%
Rpn11 block: inhibitors of human proteasome Rpn11; 360,000 compounds, 0.59% hits; inhibition, % at 20 µM; human 26S proteasome, Ub4-pepOG fluorescence polarization; 20S core pre-blocked with epoxomicin;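 active = inhibition at 20 µM, scaled to each plate's controls, above about 33%, limit read from the data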
dFosB activator: activators of mouse delta FosB homodimer. purified delta FosB, TAMRA-CDK5 oligo fluorescence polarization; percent of positive-control signal above neutral wells. P13346. activation, % at 25 µM. 340,000 compounds, 0.99% hits. AID 493131;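 active = mean activation above about 17%, with every replicate also reaching it, limit read from the data, passing the limit was not always enough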
Target sequence (P13346 whole entry, looked up): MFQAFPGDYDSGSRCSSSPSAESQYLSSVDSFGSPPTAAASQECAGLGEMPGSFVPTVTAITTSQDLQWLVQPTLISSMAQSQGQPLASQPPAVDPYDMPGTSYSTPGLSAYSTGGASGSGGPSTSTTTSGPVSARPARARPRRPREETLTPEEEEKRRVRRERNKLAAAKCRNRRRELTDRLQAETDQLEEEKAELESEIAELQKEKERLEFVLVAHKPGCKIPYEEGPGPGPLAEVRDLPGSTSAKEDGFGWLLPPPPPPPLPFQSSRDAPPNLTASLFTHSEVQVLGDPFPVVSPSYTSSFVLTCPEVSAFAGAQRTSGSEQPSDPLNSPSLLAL
* = called active by the depositor; ? = inconclusive; · = not tested or not shown; ! = not active in a repeat. In the library only some 4.5% were active in any assay of this set; here they are far more common.

SMILES	TPT1 inh	ZTA counter	GRIN3A LBD mod	EBNA-1 inh	Rpn11 block	dFosB activator
COc1cc(OC)cc(C(=O)N[C@H](C(=O)OCC(=O)Nc2ccc3c(c2)OCO3)C(C)C)c1	·	·	-1.0	·	2.1	-13.2
COc1cc(OC)c2c(-c3ccccc3)cc(=O)oc2c1C(CCN1CCOCC1)c1ccc2c(c1)OCO2 (stereo not given)	·	·	-0.5	·	-1.0	3.6
O=C(N/N=C/C=C/c1ccc2c(c1)OCO2)c1ccc([N+](=O)[O-])cc1	-1.5	2.8	-2.2	7.4	-1.6	0.1
COc1ccc(C)cc1S(=O)(=O)N(CC(=O)Nc1cccc([N+](=O)[O-])c1)c1ccc(C)c(C)c1	2.4	-12.0	32.7*	4.2	-0.1	-8.7
CC(=O)N1CC2([N+](=O)[O-])CN(C(C)=O)CC([N+](=O)[O-])(C1)C2(C)C	-1.2	18.9	-0.6	7.9	0.9	-8.6
CC1(C)CC(CC(=O)NC(=S)Nc2ccc([N+](=O)[O-])cc2)C(=O)O1 (stereo not given)	-2.3	-1.8	10.2*	-13.2	-2.4	-13.0
Nn1c(SCC(=O)NC2CCCCCC2)nnc1-c1ccco1	·	·	·	·	0.4	·
COc1ccc(-c2cc(C(=O)Nc3cc(OC)cc(C(=O)Nc4cccc(C(F)(F)F)c4)c3)[nH]n2)cc1	0.7	14.8	29.1*	1.9	8.3	7.8
Cc1ccc2nc(/C(C#N)=C\c3cc(C)n(-c4cccc([N+](=O)[O-])c4)c3C)[nH]c2c1	2.7	9.9	0.1	-2.1	-6.1	-3.3
Cc1ccc(-c2csc(NC(=O)/C=C/c3cccs3)n2)cc1C	-1.7	7.0	19.2*	-1.2	3.3	-8.2
CCOc1ccccc1Nc1ccnc2cc(Cl)ccc12	-3.4	-32.7	228.4*	-10.3	-5.3	-5.1
O=C(Nc1ccc(O)cc1)c1cccc(Oc2ccc([N+](=O)[O-])cc2)c1	1.6	10.6	31.7*	1.9	-0.5	2.0
Cc1ccc(NC(=O)c2ccc(S(=O)(=O)N3CCCC3)cc2)cc1	-2.8	15.1	16.0*	5.4	-5.5	-6.9
Cc1ccc(CCC(=O)Nc2ccc([N+](=O)[O-])cc2)o1	-3.6	0.1	-1.2	3.3	-3.9	-2.5
COc1cc(/C=C/C(=O)OCC(=O)c2c[nH]c3ccccc23)ccc1OC(F)F	0.7	-21.9	28.6*	0.0	6.9	-1.2
CCOc1ccc(C(=O)NCc2ccco2)cc1OC	·	·	-3.5	·	1.8	-3.1
O=[N+]([O-])c1ccc(SCCc2ccncc2)cc1	-1.8	-4.2	11.4*!	-4.3	6.4	3.1
O=C(CSc1nnc(CNC(=O)c2ccc(F)cc2)o1)NCc1ccc(F)cc1	-1.3	-14.7	-3.8	-9.8	-14.6	2.3
O=C(Nc1ccccc1C(=O)O)c1cccc(C(=O)Nc2ccccc2C(=O)O)c1	-4.7	9.2	10.5*	5.3	11.7	-0.9
Cc1cc(-c2ccccc2)nc(-c2ccccc2)c1C	-0.6	8.2	1.7	3.0	1.4	-10.2
O=C(Cc1cccs1)Nc1cccc(C(=O)Nc2ccc(C(=O)O)cc2)c1	-0.9	-17.4	22.7*	-6.2	-0.5	-6.5
Cc1cc(C)cc(NC(=O)COC(=O)c2ccc3c(c2)OCCO3)c1	·	-24.1	-1.0	·	0.7	0.0
O=C1CC(=C(c2ccccc2)c2ccccc2)C(=O)N1CCCN1CCN(c2cccc(Cl)c2)CC1	4.8	-3.2	2.2	-1.7	6.3	-4.4
CCc1nn(CCCC(=O)NCc2ccc(OC(C)C)cc2)c(=O)c2cc3occc3n12	1.1	-6.6	16.5*	2.0	0.8	1.2
O=[N+]([O-])c1ccc(Nc2ccccc2O)c2nonc12	·	·	-4.6	·	-8.4	3.2
SMILES	TPT1 inh	ZTA counter	GRIN3A LBD mod	EBNA-1 inh	Rpn11 block	dFosB activator
CCOC(=O)Cc1csc(N/N=C\c2ccc(N(C)C)cc2)n1	2.1	-8.6	-4.4	-5.3	4.6	-13.9
CCOC(=O)C1=CCN(S(=O)(=O)c2ccc(Cl)cc2)C1c1cccc(C)c1 (stereo not given)	·	·	·	·	9.4	·
Cc1ccc(C)c(N2C(=O)CC(Cc3ccccc3)C2=O)c1 (stereo not given)	-0.7	2.1	3.6	-6.3	0.2	-9.8
CCOC(=O)C(C)Sc1nc(C2CC2)cc(C(F)(F)F)c1C#N (stereo not given)	2.8	2.3	1.4	6.8	-1.2	1.6
Cc1noc(C)c1S(=O)(=O)N(C)C[C@H]1OCc2cnnn2CCCC(=O)N([C@@H](C)CO)C[C@H]1C	·	·	·	·	-5.5	·
COC(=O)c1sc(N2CCN(c3ccc(Cl)cc3)CC2)nc1N	-2.5	-11.7	-2.4	-12.2	5.3	-3.3
COc1ccc(-c2nc3ccccc3c(=O)n2O)cc1	-1.7	-6.6	32.1*	-8.9	-15.4	-4.5
COc1ccc2cc(-c3ccsc3)ncc2c1	·	3.0	30.4*	·	-1.7	-4.6
O=C(Cc1ccccc1)Nc1nc(-c2cccc([N+](=O)[O-])c2)cs1	-1.9	7.8	-2.9	2.2	5.5	-6.5
COc1ccc(NC(=O)c2cc(-c3cc(C)ccc3O)n[nH]2)cc1Cl	0.5	16.2	326.2*	11.2	3.2	-7.3
COc1ccc(-c2noc([C@@H]3O[C@H](CO)[C@H](O)[C@H](O)[C@H]3O)n2)cc1OC	·	·	·	·	-7.8	·
Cc1ccc(Cl)cc1N1CCN(CC(=O)NC2CCCc3ccccc32)CC1 (stereo not given)	0.1	1.1	10.0*	-9.9	0.3	-13.1
COc1ccc(/C=C/C(=O)Oc2ccc(/C=N\NC(=O)c3ccc(F)cc3)cc2)cc1	0.1	-4.9	15.2*	1.7	1.9	0.1
COc1ccc(N=Cc2c(OC)ccc3ccccc23)cc1	0.6	17.8	-0.1	11.9	3.0	3.6
COC(=O)c1ccc2c(c1)C(C)(C)C(/C=C/c1ccccc1O)=[N+]2C	19.0	13.1	2.3	14.8	·	111.0*
NC(=S)N/N=C/c1ccc(-c2cccc([N+](=O)[O-])c2)o1	4.2	8.3	9.1	-6.9	-5.9	-14.4
Cc1ccc(NC(=O)c2cc3ccccc3o2)nc1	-1.7	-9.4	-0.1	16.0	8.2	-16.1
O=C(Nc1ccc(Br)cc1)c1ccc2ncsc2c1	1.3	3.4	26.5*	3.2	-2.0	-3.9
COc1ccc(NC(=O)c2cc(-c3cc(Cl)ccc3OC)n[nH]2)cc1OC	·	·	·	·	0.9	·
COc1ccc(CNC(=O)c2ccc3c(=O)n(-c4ccccc4)c(=O)[nH]c3c2)cc1	-2.9	-2.2	-0.5	7.4	-2.6	1.3
Nc1ccc(Cn2ccc3c4c(N)nc(N)nc4ccc32)cc1	·	·	-1.6	·	-1.6	157.8*
COc1ccc(NC(=O)c2cc3ccccc3[nH]2)cc1	0.2	-0.3	24.4*	-0.4	-5.0	-0.1
Cc1ccc(S(=O)(=O)N2CCN(C(=O)COC(=O)c3ccc(Cl)nc3)CC2)c(C)c1	·	-14.5	-1.3	·	2.7	31.5*
O=C(Nc1ccc(-c2nc3ccccc3o2)cc1)c1ccc2c(c1)OCO2	3.0	-10.7	24.7*	18.3	1.2	?
